This passage reports outcome and AC50 results from PubChem BioAssay (EPA / NIEHS).

Records with an inconclusive call do not appear. Active and inactive are the calls of the source. Rule for the calls: active = hit-call score of the fitted dose curve at least 0.9, where 1 is the maximum; inconclusive = response in the unintended direction; inactive = score below 0.9.

Chain of Estrogen receptor (Homo sapiens) (P03372 whole entry, looked up, the tested form may be a part): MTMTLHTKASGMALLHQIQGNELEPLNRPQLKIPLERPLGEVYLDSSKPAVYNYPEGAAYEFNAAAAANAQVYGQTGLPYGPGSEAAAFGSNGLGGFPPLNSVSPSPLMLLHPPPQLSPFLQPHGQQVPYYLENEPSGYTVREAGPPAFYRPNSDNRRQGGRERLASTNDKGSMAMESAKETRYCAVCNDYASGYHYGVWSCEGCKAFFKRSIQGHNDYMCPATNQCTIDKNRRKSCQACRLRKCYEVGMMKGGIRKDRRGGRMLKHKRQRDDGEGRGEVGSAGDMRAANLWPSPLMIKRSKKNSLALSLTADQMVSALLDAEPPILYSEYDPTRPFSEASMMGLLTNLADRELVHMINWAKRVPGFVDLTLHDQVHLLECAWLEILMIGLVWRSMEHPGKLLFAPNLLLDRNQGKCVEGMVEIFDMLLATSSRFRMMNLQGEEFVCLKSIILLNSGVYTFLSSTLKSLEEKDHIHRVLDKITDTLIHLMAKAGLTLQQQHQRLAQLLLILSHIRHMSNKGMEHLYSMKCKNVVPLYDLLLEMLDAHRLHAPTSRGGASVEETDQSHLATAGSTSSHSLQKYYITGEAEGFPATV
T1 sequence (P03372 whole entry, looked up): as the sequence (P03372 whole entry, looked up, the tested form may be a part) above
T1 sequence (Q92731 whole entry, looked up): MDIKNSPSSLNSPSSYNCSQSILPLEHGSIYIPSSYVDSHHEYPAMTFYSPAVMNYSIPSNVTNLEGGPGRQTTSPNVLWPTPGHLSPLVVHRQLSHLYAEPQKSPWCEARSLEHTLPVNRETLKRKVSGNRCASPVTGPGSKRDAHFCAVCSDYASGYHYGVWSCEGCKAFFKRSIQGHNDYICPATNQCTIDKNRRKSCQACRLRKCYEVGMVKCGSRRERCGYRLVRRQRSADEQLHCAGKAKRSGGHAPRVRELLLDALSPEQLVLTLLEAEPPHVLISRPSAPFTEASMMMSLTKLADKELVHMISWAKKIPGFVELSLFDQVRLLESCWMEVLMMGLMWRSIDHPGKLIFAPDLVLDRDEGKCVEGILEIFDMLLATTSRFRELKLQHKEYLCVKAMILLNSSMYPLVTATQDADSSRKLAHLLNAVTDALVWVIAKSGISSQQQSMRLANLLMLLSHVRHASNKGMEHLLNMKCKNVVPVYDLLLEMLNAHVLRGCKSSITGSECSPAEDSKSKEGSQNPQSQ

The target in the first test is Estrogen receptor (Homo sapiens) (UniProt P03372). Description: OT_ER_ERaERa_1440: Odyssey Thera (OT) 24-hour HEK293T Protein-Complementation Assay for Estrogen Receptor-alpha/-alpha Homodimer (AID 2283349).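 Note: hits raise fluorescence above DMSO for agonists and antagonists alike.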 Summed up:
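Protein-fragment complementation between two human ERα ligand-binding domains (aa 310-547) in stably transfected HEK293T cells was monitored after 24 h treatment, using fluorescence intensity relative to vehicle controls.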
Turning to `CN1CCc2cccc3c2[C@H]1Cc1ccc(O)c(O)c1-3`, the outcome was inactive.

Take `CCC(C)(C)C1CCC(=O)CC1`: the result was inactive.

On to `CC(C)(C)c1ccc(S)cc1`, for which the outcome was inactive.

As for `CC(=O)OC(C)(C)C1CC=C(C)CC1` (stereo not drawn), the molecule was called inactive.

In the case of `CCNC(=S)NCC`, the molecule was called inactive.

One may read the AC50 as the concentration at which the activity in the assay is half-maximal. As for `CCCCCCOc1ccc(O)cc1`, the AC50 is 13.6 µM (active).

With `C=C(C)C(N)=O`, the outcome was inactive.

On to `C1=COCCC1`, for which the call was inactive.

Regarding `CC1=CCC(C(C)C)=CC1`, the call was inactive.

For the molecule `CCCCCCCCOC(=O)c1ccc(O)cc1`, the AC50 is 32.8 µM (active).

For `CCCCCCCCCOS(=O)(=O)O`, the outcome was inactive.

With `CC12CCC(C1)C(C)(C)C2O` (stereo not drawn), the result was inactive.

As for `Cc1cccc(C)c1`, the outcome was inactive.

Turning to `COC(=O)C(C)Oc1ccc(Oc2ncc(C(F)(F)F)cc2Cl)cc1` (stereo not drawn), the result was inactive.

On to `c1ccc(OCCOc2ccccc2)cc1`, for which the molecule was called inactive.

For `O=C(O)c1ccccc1O`, the molecule was classed as inactive.

For `COc1ccc(OC)cc1`, the call was inactive.

Take `CCCCCCCCOC(C)=O`: the molecule was classed as inactive.

Consider `O=C(O)C1=NN(c2ccc(S(=O)(=O)O)cc2)C(=O)C1`, for which the outcome was inactive.

On to `CCCCCCC(C)O` (stereo not drawn), for which the molecule was called inactive.

Turning to `CCCCC/C=C\C=C\C(=O)OCC`, the result was inactive.

As for `O=Cc1ccccc1O`, the AC50 is 92 µM (active).

In the case of `NC(N)=S`, the call was inactive.

Consider `CCC(=O)OC(C)(C)C1CC=C(C)CC1` (stereo not drawn), for which the call was inactive.

For the molecule `Cc1cccc(O)c1`, the molecule was called inactive.

For the molecule `CCc1cccc(O)c1`, the result was inactive.

Regarding `CCOCC(C)O` (stereo not drawn), the result was inactive.

Turning to `CC(O)CN` (stereo not drawn), the molecule was classed as inactive.

Regarding `CC1=CCC(=C(C)C)CC1`, the molecule was called inactive.

As to `COc1ccccc1O`, the result was inactive.

The next test shares this target. Description: OT_ER_ERaERa_0480: Odyssey Thera (OT) 8-hour HEK293T Protein-Complementation Assay for Estrogen Receptor-alpha/-alpha Homodimer (AID 2283351).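 Note: rise in fluorescence from reassembled reporter fragments on ERα LBD homodimer in nucleus or whole cell.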 An outline of the steps:
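HEK293T cells stably expressing the human ERα ligand-binding domain (aa 310-547) as a homodimer PCA were dosed with compound for 8 h. Gain of fluorescence intensity versus DMSO vehicle was read by laser scanning cytometry.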
For `CN1CCc2cccc3c2[C@H]1Cc1ccc(O)c(O)c1-3`, the call was inactive.

Consider `CCC(C)(C)C1CCC(=O)CC1`, for which the outcome was inactive.

Regarding `CC(C)(C)c1ccc(S)cc1`, the molecule was called inactive.

For the molecule `CC(=O)OC(C)(C)C1CC=C(C)CC1` (stereo not drawn), the call was inactive.

With `CCNC(=S)NCC`, the call was inactive.

On to `CCCCCCOc1ccc(O)cc1`, for which the AC50 was 18.3 µM (active).

Turning to `C=C(C)C(N)=O`, the outcome was inactive.

Consider `C1=COCCC1`, for which the result was inactive.

`CC1=CCC(C(C)C)=CC1`: the outcome was inactive.

As for `CCCCCCCCOC(=O)c1ccc(O)cc1`, the AC50 was 20.9 µM (active).

Regarding `CCCCCCCCCOS(=O)(=O)O`, the result was inactive.

Consider `CC12CCC(C1)C(C)(C)C2O` (stereo not drawn), for which the call was inactive.

On to `Cc1cccc(C)c1`, for which the molecule was called inactive.

As for `COC(=O)C(C)Oc1ccc(Oc2ncc(C(F)(F)F)cc2Cl)cc1` (stereo not drawn), the result was inactive.

As to `c1ccc(OCCOc2ccccc2)cc1`, the molecule was classed as inactive.

Regarding `O=C(O)c1ccccc1O`, the outcome was inactive.

For the molecule `COc1ccc(OC)cc1`, the molecule was classed as inactive.

On to `CCCCCCCCOC(C)=O`, for which the molecule was called inactive.

Turning to `O=C(O)C1=NN(c2ccc(S(=O)(=O)O)cc2)C(=O)C1`, the call was inactive.

On to `CCCCCCC(C)O` (stereo not drawn), for which the molecule was called inactive.

On to `CCCCC/C=C\C=C\C(=O)OCC`, for which the call was inactive.

Consider `O=Cc1ccccc1O`, for which the outcome was inactive.

`NC(N)=S`: the outcome was inactive.

As to `CCC(=O)OC(C)(C)C1CC=C(C)CC1` (stereo not drawn), the molecule was called inactive.

Take `Cc1cccc(O)c1`: the outcome was inactive.

As for `CCc1cccc(O)c1`, the molecule was called inactive.

For `CC(O)CN` (stereo not drawn), the molecule was classed as inactive.

`CC1=CCC(=C(C)C)CC1`: the result was inactive.

As for `COc1ccccc1O`, the outcome was inactive.

The next test deals with T1, Estrogen receptor (Homo sapiens) + Estrogen receptor beta (Homo sapiens) (UniProt P03372+Q92731). The test is described as follows: OT_ER_ERaERb_0480: Odyssey Thera (OT) 8-hour HEK293T Protein-Complementation Assay for Estrogen Receptor-alpha/-beta Heterodimer (AID 2283352). Summed up:
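Compound added to HEK293T cells carrying split-reporter-tagged ER-alpha and ER-beta LBDs, incubated 8 hours, then imaged by laser scanning cytometer. Signal rise in nucleus, or nucleus and cytoplasm, over vehicle was fitted in the positive direction.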
For the molecule `CCNC(=S)NCC`, the outcome was inactive.

As to `CCCCCCOc1ccc(O)cc1`, the AC50 was 12 µM (active).

With `CCCCCCCCOC(=O)c1ccc(O)cc1`, the AC50 is 10.1 µM (active).

As to `CCCCCCCCCOS(=O)(=O)O`, the outcome was inactive.

For `CC12CCC(C1)C(C)(C)C2O` (stereo not drawn), the result was inactive.

For `c1ccc(OCCOc2ccccc2)cc1`, the result was inactive.

In the case of `CCCCCCC(C)O` (stereo not drawn), the outcome was inactive.

With `CCCCC/C=C\C=C\C(=O)OCC`, the outcome was inactive.

As for `CCC(=O)OC(C)(C)C1CC=C(C)CC1` (stereo not drawn), the outcome was inactive.

`Cc1cccc(O)c1`: the result was inactive.

Take `CCc1cccc(O)c1`: the outcome was inactive.

Consider `CCOCC(C)O` (stereo not drawn), for which the result was inactive.

Turning to `CC(O)CN` (stereo not drawn), the result was inactive.

For another test, the target named is T1, Estrogen receptor (Homo sapiens) + Estrogen receptor beta (Homo sapiens). Description: OT_ER_ERaERb_1440: Odyssey Thera (OT) 24-hour HEK293T Protein-Complementation Assay for Estrogen Receptor-alpha/-beta Homodimer (AID 2283356).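 Note: heteromer of ER alpha and ER beta binding domains; hits raise reporter fluorescence and both agonists and antagonists give an increase.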 Summed up:
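Stable HEK293T PCA line, ERα LBD 310-547 + ERβ LBD 263-489 fused to reporter fragments; 24 h treatment; fluorescence read by laser scanning cytometry; positive fitting direction relative to DMSO.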
With `CN1CCc2cccc3c2[C@H]1Cc1ccc(O)c(O)c1-3`, the concentration at half-maximal activity (AC50) is 4.59 µM (active).

In the case of `CC(C)(C)c1ccc(S)cc1`, the result was inactive.

As to `CCNC(=S)NCC`, the result was inactive.

For `CCCCCCOc1ccc(O)cc1`, the AC50 was 11.9 µM (active).

Regarding `CCCCCCCCOC(=O)c1ccc(O)cc1`, the AC50 is 24 µM (active).

`CCCCCCCCCOS(=O)(=O)O`: the outcome was inactive.

On to `CC12CCC(C1)C(C)(C)C2O` (stereo not drawn), for which the result was inactive.

Regarding `c1ccc(OCCOc2ccccc2)cc1`, the outcome was inactive.

In the case of `CCCCCCC(C)O` (stereo not drawn), the result was inactive.

With `CCCCC/C=C\C=C\C(=O)OCC`, the outcome was inactive.

With `CCC(=O)OC(C)(C)C1CC=C(C)CC1` (stereo not drawn), the outcome was inactive.

Consider `Cc1cccc(O)c1`, for which the result was inactive.

As to `CCc1cccc(O)c1`, the result was inactive.

For `CCOCC(C)O` (stereo not drawn), the outcome was inactive.

With `CC(O)CN` (stereo not drawn), the result was inactive.

With `COc1ccccc1O`, the outcome was inactive.
